# Most compounds without a hit are left out; they make up all but 1.5% or so of the library.
# Giardia kill: Giardia lamblia killing. 340,000 tested, 0.15% active. Giardia lamblia trophozoite viability. activity change, % at 7.66 µM, hits read low. AID 540267; in the data active = activity change below about -80%; inconclusive = between about -30% and that limit;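 note: parasites exposed to compound for two days anaerobically before the ATP read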
#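 Trophozoites 100 cells/well + cpd; 48 hrs, 37 deg C, anaerobic. ATPLite 1-Step added, 15-30 min RT, luminescence read (ATP-based viability).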
# GALK inh: blocks human galactokinase activity | P51570 | Purified GALK, Kinase-Glo residual ATP luminescence | Potency, µM (top dose mostly 57.5 µM), for the others: at the highest dose activity change, negative = inhibition, actives largely listed as inhibitors | 270,000 tested, 0.007% active | AID 1868; note: potency is the fitted concentration of half-maximal effect
# Target sequence (P51570 whole entry, looked up): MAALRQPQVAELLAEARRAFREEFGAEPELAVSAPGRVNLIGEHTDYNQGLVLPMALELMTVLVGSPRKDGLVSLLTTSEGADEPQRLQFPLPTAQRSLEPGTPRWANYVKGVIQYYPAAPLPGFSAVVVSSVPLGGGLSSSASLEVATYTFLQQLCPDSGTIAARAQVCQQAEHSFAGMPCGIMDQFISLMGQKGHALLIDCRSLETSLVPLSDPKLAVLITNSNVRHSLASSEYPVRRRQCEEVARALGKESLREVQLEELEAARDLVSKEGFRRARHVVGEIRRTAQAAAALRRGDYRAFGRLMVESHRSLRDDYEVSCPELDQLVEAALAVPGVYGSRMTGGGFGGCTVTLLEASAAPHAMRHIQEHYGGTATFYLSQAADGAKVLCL
#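 Kinase-Glo Plus luminescence measured ATP left after a 1 h room-temperature reaction. The reaction used 5 nM GALK, 100 uM galactose and 35 uM ATP at pH 8.0 (20 mM HEPES, 5 mM MgCl2, 60 mM NaCl, 1 mM DTT, 0.01% BSA).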
# TrxR1 inh: blocks rat thioredoxin reductase 1 | recombinant rTrxR1, NADPH fluorescence consumption, selenite substrate | Potency, µM (top dose mostly 114 µM), for inactives: at the top dose activity change, negative = inhibition, actives largely listed as inhibitors | 390,000 tested, 1% active | AID 588453; note: potency is the fitted concentration of half-maximal effect; nearly all actives have a fitted effect of over 65% in size
#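 Rat TrxR1 (90 nM in the dispensed reagent) was pre-reduced with 400 uM NADPH for 5 min at room temperature, then incubated with compound for 15 min. After 400 uM selenite was added, NADPH fluorescence (Ex 340/Em 450 nm) was followed for 8 min.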
# Coupling enz: counter-screen for Giardia aldolase inhibitors: coupling enzyme system. 290,000 tested, 0.67% active. coupling enzyme system counterscreen, AmpLite Red fluorescence. activity change, negative = inhibition, % at 58.2 µM, hits read low; in the data active = activity change below about -30%
#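 Fluorescence at 525 nm excitation and 598 nm emission measured inhibition of the coupled detection system without aldolase. Compounds (at 57.5 uM final) were preincubated 10 min at room temperature with coupling enzyme reagent before a 20 min substrate/AmpLite Red step.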
# TrxR1 substrate: substrates of rat thioredoxin reductase 1. purified TrxR1 substrate turnover, NADPH consumption readout. Potency, µM (top dose mostly 114 µM), without a hit: at the highest dose activity change, negative = substrate turnover. 390,000 tested, 0.01% active. O89049. AID 588456; note: potency is the fitted concentration of half-maximal effect; nearly all actives have a fitted effect of over 50% in size
#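 Rat TrxR1, dispensed at 90 nM, was prereduced with 400 uM NADPH (final) for 5 min at ~22 deg C, then incubated with compound 15 min before 400 uM selenite. A first-read NADPH fluorescence drop versus no-compound background flagged substrates.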
# PI4K2A inh: blocks human PI4K2A kinase activity; AID 1346378; Q9BTU6; purified PI4K2A, ADP-Glo luminescence, 1 h; stronger effect = lower value; 420,000 tested, 0.13% active; activity change, negative = inhibition, % at 76.9 µM; in the data active = activity change below about -50%; inconclusive = mostly about -30% to -49%;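 note: -100% = wells without enzyme as full effect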
#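 Compounds are screened against recombinant PI4K2A using PI as substrate and ATP, the latter dispensed at 300 microM. Reactions run one hour at ambient temperature before ADP-Glo detection; full inhibition defined by wells lacking enzyme.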
# * = called active by the depositor; ? = inconclusive; . = no result given; [ ] = remark or other dose. Unless noted, calls come from the whole dose curve; as a rule, active = well fitted curve in the direction sought with a large enough effect; inconclusive = small, poorly fitted or top-dose-only effect, or another doubt; inactive = no such curve, though single readings can be large; an effect the other way counts as inactive or inconclusive. Unless noted, % is set by controls: 0 for no effect and ±100 for the full control effect.
SMILES,Giardia kill,GALK inh,TrxR1 inh,Coupling enz,TrxR1 substrate,PI4K2A inh
CC(=O)n1cc(C=O)c2ccccc21,.,.,12%,.,3%,.
CCOc1ccccc1CNC(=O)c1cc(-c2ccc(Cl)s2)nc2ccccc12,.,.,37%,.,86%,-4
CCOc1ccc(-c2cc(C(=O)NCc3ccccc3Cl)c3ccccc3n2)cc1,.,.,21%[57.1 µM],.,21%[57.1 µM],-3
Nc1ncnc2c1ncn2C1OC(CO)C2OC21 (centres undefined),.,.,.,.,.,-7
CCOC(=O)c1c(C)[nH]c(C2=NNC(=Nc3ccccc3)SC2)c1C,-8,1%,2%,-38*,2%,-5
CN=c1scc(C)n1/N=C/c1ccc(O)c(O)c1O,?,1%,?,-59*,-17%,-21
Cc1[nH][nH]c(=O)c1C(c1ccc(-c2ccc(Cl)cc2Cl)o1)c1c(C)[nH][nH]c1=O,.,-5%,.,-58*,.,.
CC(c1ccccc1)N1CCn2c(nc3cc(NC(=O)NC4CCCCC4)ccc32)C1 (centres undefined),2,2%,-1%,-46*,62%,3
Cc1cc(C)c(N(Cc2ccccc2)S(=O)(=O)c2ccc(OCCNC(=O)c3cc4ccccc4o3)cc2)c(C(=O)NO)c1,.,.,.,4,.,.
COc1ccccc1NC(=O)C1=C(C)Nc2nc3ccccc3n2C1c1ccccc1Cl (centres undefined),.,.,14%,.,0%,-1
CN(C)c1ccc(N/C=C/C(=O)c2ccco2)cc1,-25,8%,-1%[57.1 µM],-35*,5%[57.1 µM],?
CCOc1cc(N2CCOCC2)c(OCC)cc1NC(=O)COC(=O)[C@@H]1CCCN1S(=O)(=O)c1ccccc1F,-2,13%,6%,-31*,2%,3
CCOC(=O)N1CCN([N+]([O-])=NOc2cc(O/N=[N+](\[O-])N(C)C)c([N+](=O)[O-])cc2[N+](=O)[O-])CC1,?,.,28µM*,-1,-17%,.
COc1c2occc2c(OC)c2c(=O)cc(C)oc12,-8,-2%,6%,-25,-7%,1
Cc1ccc(NC(=O)CN(C)C(=O)Cc2ccc(Cl)c(Cl)c2)cc1,12,-2%,11%,-1,-5%,-6
CNc1oc(Cc2ccccc2)nc1S(=O)(=O)c1ccc(Cl)cc1,3,-2%,11µM*,3,-3%,-2
COc1ccccc1N1CCN(c2nc(N)c(C#N)c(CC#N)c2C#N)CC1,1,5%,-28%,-19,-9%,5
CC(C)=NOc1cc(NC(=O)CCl)cc([N+](=O)[O-])c1,8,.,2.8µM*,-17,-17%,5
CC(Nc1nc(N2CCNCC2)nc2ccccc12)c1ccccc1 (centres undefined),-84*,-6%,8%[57.1 µM],1,40%,-3
CCn1c(SCC(=O)N2c3ccccc3Sc3ccccc32)nnc1-c1ccco1,19,0%,20µM*,1,9%,1
COc1ccc(C(=O)N(Cc2ccco2)Cc2cccs2)c(O)c1,2,1%,-10%,9,3%,1
Cc1cc(Br)c(NC(=O)CCl)c(Br)c1,-10,-1%,?,1,1%,1
COc1ccc(NC(=O)N2CCc3nc(-c4ccc(OC)cc4C)c4c(c3C2)CO[C@@H](c2ccccc2)C4)cc1,.,.,.,2,.,.
O=C(COc1ccccc1C(=O)Nc1ccccc1)Nc1ccccc1Cl,.,.,2%,.,-5%,.
CC(C)(C)n1ncc2c(=O)n(Cc3ccc(SC(F)(F)F)cc3)cnc21,.,.,7%,.,-14%,.
SMILES,Giardia kill,GALK inh,TrxR1 inh,Coupling enz,TrxR1 substrate,PI4K2A inh
CN1C2=CC=CC=CC2=[N+](C)C12C([N+](=O)[O-])=CC(=[N+]([O-])[O-])C=C2[N+](=O)[O-] (centres undefined),-94*,5%,1%[57.1 µM],-16,3%[57.1 µM],-1
CCc1ccc(S(=O)(=O)/N=C2\C=CC(=O)c3ccccc32)cc1,.,4%,.,-50*,.,.
CC(=O)NC1=C(NC2CCS(=O)(=O)C2)C(=O)c2ccccc2C1=O (centres undefined),-1,-1%,?,-51*,-17%,-6
CN(C)c1ccc(NC(=O)CSc2nnc(-c3ccco3)c(-c3ccco3)n2)cc1,13,0%,-27%,-4,-10%,-27
Cc1ccc(CNC[C@@]23CO[C@H](c4ccc(Cl)cc4)N2[C@@H](c2ccc(Cl)cc2)SC3)o1,.,.,.,.,.,-2
CCN(Cc1ccncc1)Cc1c(O)ccc2cc(Br)ccc12,14,-1%,7.9µM*,-54*,9%[57.1 µM],-6
C#CCNC(=O)C1=C[C@@H](C)[C@H](CCCO)[C@@H](OCC)O1,12,.,18µM*,.,-2%[57.1 µM],3
NC(=O)c1ccccc1NC(=S)NC(=O)c1ccc(Br)o1,-27,0%,25µM*,-1,-9%,8
Cc1[nH][nH]c(=O)c1C(c1ccc(-c2cccc(C(=O)O)c2)o1)c1c(C)[nH][nH]c1=O,-6,0%,-14%[57.1 µM],-31*,-10%[57.1 µM],?
O=C(O/N=C1\CCCCC1c1ccc([N+](=O)[O-])cc1[N+](=O)[O-])c1c(F)cccc1F (centres undefined),-7,-1%,?,-31*,-3%,-8
Oc1cccc(/C=N/Nc2cc(N3CCCC3)nc(N3CCCC3)n2)c1,-4,0%,3%,-32*,-7%,-3
COc1ccc(CN(Cc2ccccc2)C(=O)c2ccco2)cc1COc1ccc(NC(C)=O)cc1,-21,.,?,.,3%,.
CCOc1ccc(-c2ccc(SCC(=O)Nc3nnc(CC)s3)nn2)cc1,?,6%,10%[57.1 µM],6,-1%[57.1 µM],-2
Cc1ccc2[nH]c3c(=O)n(CC(=O)N4CCCC(C)C4)ncc3c2c1 (centres undefined),.,.,13%,.,19%,1
O=S(=O)(CCSc1ccccn1)c1nc2ccccc2s1,-6,-3%,14µM*,0,-3%,57
COC(=O)[C@]12C[C@H](CC(=O)NCc3cccc(C(F)(F)F)c3)C(=O)N(Cc3ccc(Cl)cc3Cl)C1=C[C@H](C(C)(C)C)O[C@@H]2C,.,.,.,.,.,1
NS(=O)(=O)c1ccc(NC(=S)NC2CCCC2)cc1,0,1%,7%,0,4%,-2
Cc1[nH]cnc1-c1ccc(Cl)cc1,.,.,.,.,.,2
CN1CC=C2C(C#N)=C(N)C(C#N)(C#N)[C@H](c3ccoc3)[C@H]2C1,2,-2%,5%[57.1 µM],-31*,93%,-16
CC(C)(C)C1CCC(CC2=C(O)c3ccccc3C(=O)C2=O)CC1 (centres undefined),.,.,.,.,.,-2
CC(=O)Nc1ccc(NC(=O)COC(=O)c2ccc([N+](=O)[O-])o2)cc1,-3,.,?,.,4%,-4
